# This is a sample that favours compounds with a hit; in the whole collection about 3.5% have one here.
# rCAG RNA binder: r(CAG) repeat RNA binding | TO-PRO-1 dye displacement fluorescence | inhibition, % at 3 µM | actives 1.3% (n = 370,000) | AID 651821;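 active = inhibition above the plate cutoff, the mean of all test compounds on that plate plus 3 SD, cut at about 35% in these data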;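 also: 0% = DMSO alone and 100% = 100 µM mitoxantrone as full dye displacement; higher means more dye released from RNA so lower well fluorescence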
# UHRF1 binding: human UHRF1 methylated DNA binding inhibitors. Q96T88. UHRF1 binding to methylated oligo, TR-FRET. inhibition, % at 4.4 µM. actives 0.75% (n = 370,000); in the data active = inhibition above about 21%;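 also: UHRF1 SRA domain binding a hemimethylated CpG hairpin DNA probe; 0% = median of test compound wells and 100% = reference inhibitor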
# MBD2 inh: MBD2-methylated oligo binding inhibition | AID 686964 | actives 0.31% (n = 370,000) | Q9UBB5 | inhibition, % at 4.4 µM | TR-FRET, MBD2 binding to methylated oligonucleotide; in the data active = inhibition above about 13%
# DNMT1 block: blocks human DNA methyltransferase DNMT1 | P26358 | DNMT1 molecular beacon, Hinp1I cleavage, fluorescence | inhibition (reported as % activation of signal), % at 10 µM | actives 0.83% (n = 360,000); in the data active = inhibition above about 50%
# Target sequence (P26358 504-1616 limits assumed): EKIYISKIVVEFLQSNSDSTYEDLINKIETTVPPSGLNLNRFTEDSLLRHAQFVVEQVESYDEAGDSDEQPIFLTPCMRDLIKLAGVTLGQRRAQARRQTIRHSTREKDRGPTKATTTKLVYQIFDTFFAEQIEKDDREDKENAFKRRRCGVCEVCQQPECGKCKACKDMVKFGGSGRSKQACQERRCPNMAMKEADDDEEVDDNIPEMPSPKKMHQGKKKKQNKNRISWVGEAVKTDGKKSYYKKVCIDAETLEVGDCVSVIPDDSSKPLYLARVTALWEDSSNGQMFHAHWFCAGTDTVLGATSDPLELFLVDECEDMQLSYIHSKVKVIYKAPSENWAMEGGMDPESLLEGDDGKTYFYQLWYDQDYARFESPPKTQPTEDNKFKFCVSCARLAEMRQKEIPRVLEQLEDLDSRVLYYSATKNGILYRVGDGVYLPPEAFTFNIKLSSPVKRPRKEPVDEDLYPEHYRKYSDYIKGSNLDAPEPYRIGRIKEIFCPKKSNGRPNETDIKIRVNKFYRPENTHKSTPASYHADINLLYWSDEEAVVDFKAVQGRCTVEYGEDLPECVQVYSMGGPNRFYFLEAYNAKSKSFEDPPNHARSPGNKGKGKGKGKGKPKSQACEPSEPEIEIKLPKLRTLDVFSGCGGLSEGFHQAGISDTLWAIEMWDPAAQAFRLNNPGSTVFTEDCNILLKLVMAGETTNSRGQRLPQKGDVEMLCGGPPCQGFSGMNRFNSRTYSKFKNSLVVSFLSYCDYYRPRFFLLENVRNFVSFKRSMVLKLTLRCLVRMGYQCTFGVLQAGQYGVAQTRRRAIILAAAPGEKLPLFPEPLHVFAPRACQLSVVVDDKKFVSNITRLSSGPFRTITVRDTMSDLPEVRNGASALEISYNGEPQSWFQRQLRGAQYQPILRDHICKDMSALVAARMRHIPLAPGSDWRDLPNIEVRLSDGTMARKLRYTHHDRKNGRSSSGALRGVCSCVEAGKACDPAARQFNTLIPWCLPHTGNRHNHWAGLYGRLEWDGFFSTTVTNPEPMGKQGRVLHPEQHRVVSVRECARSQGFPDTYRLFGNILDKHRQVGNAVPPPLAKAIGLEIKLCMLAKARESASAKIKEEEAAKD
# LEDGF integ inh: blocks HIV-1 LEDGF/p75-dependent DNA integration | TR-FRET IN-LEDGF/p75 DNA integration, Eu/Cy5 | inhibition, % at 3.7 µM | actives 0.64% (n = 370,000);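 active = inhibition above the screen-wide mean plus 3 SD, cut at about 13% in these data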;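 also: signal is the Cy5 over europium emission ratio at 671 and 618 nm; 0% = plate median of compound wells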
# PG9 binder: PG9 antibody binding by small molecule; TR-FRET gp120-PG9 antibody binding; inhibition, % at 6.7 µM; actives 0.43% (n = 360,000); AID 624416; in the data active = inhibition above about 8.5%
# Starred values were filed as active, the others as inactive; x = no result shown; ! = not active in a repeat.
SMILES,rCAG RNA binder,UHRF1 binding,MBD2 inh,DNMT1 block,LEDGF integ inh,PG9 binder
Cc1ccc(Cn2nnc3c2-c2ccccc2S(=O)(=O)N(C2CC2)C3)cc1,0,0,-5,x,3,x
CC[C@@H](C)CN1C(=O)N[C@@H](CCc2ccccc2)C(C(C)=O)=C1C,0,0,1,11,-3,1
CCCCOc1ccc(C(=O)Oc2cccnc2)cc1,-6,1,0,0,-4,0
COc1ccc(-c2nc3ccc(Cl)cn3c2CC(C)(C)C)cc1OC,0,-1,-3,1,1,1
CSc1ccc(C#N)cc1NC(=O)c1ccccc1,-7,-2,2,6,1,-3
CC(=O)N1CCc2cc(S(=O)(=O)NCCC(=O)NCc3ccc(Cl)cc3)ccc21,7,-1,1,x,5,x
S=c1[nH]nc(-c2cc3c(s2)-c2ccccc2CC3)o1,48*,-3,-5,-3,0,4
COc1ccc2[nH]c3nc(SC(C)C)nnc3c2c1,1,54*,-4,1,0,1
Cc1cc(NC(=O)c2ccccc2F)nc2c1c(=O)oc1ccccc12,5,22*,1,18,1,2
O=C(O)c1ccccc1NS(=O)(=O)c1ccc(N/N=C/c2cccc(O)c2O)c([N+](=O)[O-])c1,92*,1,-5,11,3,1
COc1ccc(-n2cnnc2SCC(=O)Nc2cccnc2Cl)cc1,-2,21*,-1,4,3,0
CC(C)(C)OC(=O)N1CCC[C@@H]1C(=O)N1CCC[C@@H]1C(=O)NCc1ccccc1,0,16,15*,x,2,1
CCOc1ccccc1N(CC(=O)NC1CCCCC1)C(=O)c1nsc(Cl)c1Cl,-11,22*,2,-3,1,-1
O=C(NC1CCN(Cc2ccccc2)CC1)c1cncc(Br)c1,-6,21*,9,2,-5,0
O=C1C=C(Nc2ccc(F)cc2)c2ccccc2C1=O,6,-6,-18,54*,8,-13
COc1cccc(C(=O)N2CCC[C@@H]2C(=O)N2CCC[C@@H]2C(=O)NCc2ccccc2Cl)c1,-1,1,3,x,-3,-1
COc1ccc(-n2nc(C(=O)NCc3ccco3)c3ccccc3c2=O)cc1,-6,1,4,-19,-1,2
CC(NC(=O)c1noc2c1CCCC2)c1ccccc1 (stereo not given),2,-2,-3,2,-1,-1
CCOc1ccc(Nc2ncnc3c2cnn3C)cc1,-4,1,0,4,-2,-1
O=C(O)c1cc(-c2ccc(/C=C3/SC(=S)N(Cc4ccccc4)C3=O)o2)ccc1Cl,16,14,2,83*,-1,-3
COc1ccc(Cl)cc1-n1c(=S)sc2c(=O)[nH]c(SCC(=O)C(C)(C)C)nc21,84*,0,0,-1,3,-1
O=C(c1ccc2c(c1)CCC2)N1CCN(Cc2ccccc2)CC1,5,0,-1,3,-3,-1
COc1ccc(C(O)(CCN2CCOCC2)c2ccccc2)cc1 (stereo not given),-7,-3,1,-2,-7,0
C=C(C)CN=CC1(C)CCC(C)=CO1 (stereo not given),3,37*,0,-3,-3,0
OC[C@@H]1CN(Cc2ccc3c(c2)OCO3)C[C@H](n2cnc3c(NC4CCC4)ncnc32)O1,1,0,-4,6,0,-1
SMILES,rCAG RNA binder,UHRF1 binding,MBD2 inh,DNMT1 block,LEDGF integ inh,PG9 binder
Cc1ccc(C(=O)Nc2nnc(S(=O)(=O)Nc3ccccc3C)s2)cc1C,45*,18,3,10,1,0
COc1c2c(cc3ccc(=O)oc13)CCO2,-1,49*,-5,-1,4,2
COc1ccc2c(CC(=O)OCC(=O)N(C)c3c(N)n(Cc4ccccc4)c(=O)[nH]c3=O)coc2c1,11,22*,5,-6,-1,2
O=C(CCc1nc2sc3c(c2c(=O)[nH]1)CCCC3)NCCc1ccc(F)cc1,8,0,0,5,2,3
O=C(O)c1cc(NC(=O)c2ccc(Br)cc2)cc(NC(=O)c2ccc(Br)cc2)c1,80*,-1,5,4,-3,1
O=C(c1ccccc1)c1c2c(cc3sc4ccccc4[n+]13)-c1cccc3cccc-2c13,24,-13,-8,58*,0,-7
Cc1ccccc1NC(=O)CSc1nc(N)c(C#N)c(-c2cccs2)c1C#N,8,-50,-15,26,0,72*
CC(C)C[C@@H](CN)NC(=O)c1nc[nH]c1C(=O)N[C@@H](Cc1ccccc1)C(=O)CNC[C@H](C)NC(=O)c1nc[nH]c1C(=O)N[C@@H](CC(C)C)C(=O)O,1,21*,9,3,-2,0
O=C(Nc1ccc(Cl)c(C(F)(F)F)c1)C1Cc2c(-c3ccccc3)ccnc2O1 (stereo not given),6,0,-1,-5,-1,0
CC(=O)N(Cc1ccc(F)cc1)C1=C(NCCc2ccccc2)C(=O)c2ccccc2C1=O,0,2,1,-13,23*,-5
CC(=O)Nc1ccc(S(=O)(=O)NCCC(=O)NCc2ccco2)cc1,0,1,3,2,-5,-1
CC(=O)CC[C@H]1CC[C@]2(CCCN(S(=O)(=O)C3CCCCC3)C2)O1,1,-1,0,x,-2,x
CCCCn1c(NC(C)CC)nc2c1c(=O)[nH]c(=O)n2C (stereo not given),-1,98*,-2,-3,-2,2
O=C(O)C1=C(C(=O)Nc2cc(C(F)(F)F)ccc2Cl)CCCC1,1,29*,-1,0,-3,0
C[C@@H]1COc2cc(NCCO)ccc2S(=O)(=O)N1,3,22*,8,x,0,0
COc1ccc(S(=O)(=O)N2CCC(C(=O)Nc3nccs3)CC2)cc1,3,30*,-4,0,-2,0
COC(=O)c1cc(-c2cc(Cl)cc(Cl)c2)c(=O)n2c1CCC2,0,-1,1,x,-1,x
COc1ccc(OCC(C)CN2CCC(C(O)(c3ccccc3)c3ccccc3)CC2)cc1 (stereo not given),1,3,-9,x,7,x
COc1ccc2sc3cccc(NCCN(C)C)c3c(=O)c2c1,5,-11,10,56*,-5,-3
O=C(NCc1ccco1)c1ccc(COCC(F)(F)C(F)F)cc1,41*,0,-1,0,1,-2
C=CCn1c(SCC(=O)NCc2ccco2)nc2ccccc2c1=O,-3,0,-4,0,3,1
C=CCOc1ccccc1CN(C(=O)CCl)c1ccc2c(c1)OCO2,2,4,1,79*,3,-2
CCOC(=O)CN1C(=O)N2C[C@H]3CON(C)[C@H]3C[C@H]2c2ccccc21,3,47*,-4,1,6,-1

# Source: PubChem
